In ChEMBL document CHEMBL1157539, “Thousands of chemical starting points for antimalarial lead identification” (Nature, 2010):
Where “and” joins values, the source holds several entries; their conditions need not be identical. Equal values may be shown once.

Each compound was assayed on Plasmodium falciparum (assay: GSK_TCMDC: Inhibition of Plasmodium falciparum Dd2 in whole red blood cells, using parasite LDH activity as an index of growth. Test compounds present at 2uM).
Assay type: functional

| Compound | Inhibition [%] |
| --- | --- |
| O=C(Nc1cc(C(F)(F)F)cc(C(F)(F)F)c1)Nc1cc(C(F)(F)F)cc(C(F)(F)F)c1 | 100 |
| Cl.N=C(N)NN=Cc1cc2ccccc2c2ccccc12 | 63 |
| O=C(Nc1ccc(OC2CCN(Cc3ccsc3)CC2)c(Cl)c1)c1cccs1.O=C(O)C(F)(F)F | 93 |
| c1ccc(C2CCC(N3CCC(N4CCN(c5ccccc5)CC4)CC3)CC2)cc1 (stereo not given) | 34 |
| CCN1C(c2ccc(Cl)cc2)C(CNCc2ccccc2O)CC1(C)CO (stereo not given) | 99 |

Each compound was assayed on HepG2 (assay: GSK_TCMDC: Percent inhibition of human HepG2 cell line. Test compounds present at 10uM.).
Assay type: functional

| Compound | Inhibition |
| --- | --- |
| CC(=O)Nc1cccc(CNc2cc(C)nc(Nc3ccc(C)cc3)n2)c1 | 18% |
| COc1cccc(C(C)(C)NC[C@@H](O)[C@H](Cc2ccccc2)NC(=O)c2cc(C3CCCC3)cc(N3CCCCS3(=O)=O)c2F)c1.O=CO | 16% |
| O=C(Nc1ccc(OC2CCN(Cc3ccccc3)CC2)c(Cl)c1)c1ccco1.O=C(O)C(F)(F)F | 8% |
| Cc1ccnc(NC(c2cccc(Cl)c2Cl)c2ccc3cccnc3c2O)c1 (stereo not given) | 46% |
| Cc1cccc2nc(-c3ccc(-c4cccc(CN5CCN(c6ccc(C#N)cn6)CC5)c4)s3)[nH]c12.O=C(O)C(F)(F)F | 37% |
| CN1C(C)(C)CC(NC(=O)c2ccc(-c3nc4cc(Cl)c(Cl)cc4[nH]3)cc2)CC1(C)C | 8% |
| Cc1[nH]c2cc(F)ccc2c(=O)c1Cc1ccc(Cl)cc1.Cc1[nH]c2cccc(F)c2c(=O)c1Cc1ccc(Cl)cc1 | 7% and 6% |
| CN(C)c1ccc(-c2csc(C(=O)NC3CCN(Cc4ccc(C(C)(C)C)cc4)C3)c2)cc1.O=C(O)C(F)(F)F (stereo not given) | 26% |
| CCN(CC)CCc1ccc2c(=O)cc(CCc3cccc(F)c3F)n(CC(=O)N(C)Cc3ccc(-c4ccc(C(F)(F)F)cc4)cc3)c2c1.O=C(O)C(O)C(O)C(=O)O | 98% |
| COc1cccc2cc(C(=O)N[C@@H](CC(C)C)C(=O)N[C@H](C=NN3CCOC3=O)Cc3ccccc3)oc12 | 6% |
| Cc1nc(O)c2c(ccc3ccc(CNc4ccc(C(=O)N[C@@H](CCC(=O)O)C(=O)O)cc4)cc32)n1 | 32% |
| CN1CCN(c2ccc(Nc3ccnc4ccc(-c5ccccc5)cc34)cc2)CC1 | 20% |
| CNC(=O)c1cc(S(=O)(=O)Nc2ccc(OC)cc2)cs1 | 11% |
| CN(CCCN(C)c1cc(NC(=O)c2ccc(F)cc2)ccn1)Cc1cccc(O)c1.O=C(O)C(F)(F)F | 2% |
| CN1CCC(c2cc3c(cc2Br)CCN3C(=O)Nc2ccc(-c3ccncc3)c(Cl)c2)CC1 | 26% |
| N#Cc1ccc(CN2CCC(Oc3ccc(NC(=O)c4cccs4)cc3)C2)cc1.O=C(O)C(F)(F)F (stereo not given) | 5% |
| CC(C)CCN(Cc1cncn1Cc1cccc(C(F)(F)F)c1)C(=O)c1ccccc1C#N | 0% |
| O=C(NC1CCCCC1)C1CCCN(C(=O)c2ccc(O)c(-c3ccc(Cl)c(Cl)c3)c2)C1 (stereo not given) | 22% |
| Cc1cc(Nc2ccc3ccccc3c2)n2ncnc2n1 | 11% |
| Cc1c(CNCCCNc2nc3cscc3[nH]2)sc(C(F)F)c1Br.Cl | 1% |

| Compound | Inhibition |
| --- | --- |
| c1ccc(-c2[nH]c3ccccc3c2CN2CCC(N3CCCCC3)CC2)nc1 | 13% |
| O=C(Nc1cccc(F)c1)NC1CCN(CCCCCNC(=O)C2CC2c2ccc(Cl)c(Cl)c2)CC1 (stereo not given) | 41% |
| N#Cc1ccc2[nH]cc(C(=O)CCCCCN(Cc3ccccc3)Cc3ccccc3)c2c1 | 10% |
| COc1ccc(CN(C)CCCc2ccc(NC(=O)c3cc4ccccc4[nH]3)cc2)cc1OC.O=C(O)/C=C/C(=O)O | 39% |
| c1cncc(-c2cc(N3CCc4ccccc4C3)nc(-c3ccncc3)n2)c1 | 56% |
| NC1CCN(Cc2ccc(-c3cccc(-c4nc5ccccc5[nH]4)c3)cc2)C1.O=C(O)C(F)(F)F (stereo not given) | 19% |
| Cc1cc(N[C@@H](CC(C)C)C(=O)NCCOc2ccccc2)nc(NCCc2ccccc2)n1.O=C(O)C(F)(F)F | 13% |
| CCC(C)CN1CCN(c2ccc(NC(=O)c3cccs3)cc2)C(C)C1.O=C(O)C(F)(F)F (stereo not given) | 0% |
| CCCO[C@H](C(=O)OC)[C@@H](CC1Cc2ccccc2C1)C(=O)NCCC1=CCCCC1 | 6% |
| COc1cc(O)c2c(=O)c(OC)c(-c3cccc(Cl)c3OCC(=O)O)oc2c1OC | 0% |
| Cc1cnc(C(=O)Nc2cccc(-c3ccc(-c4nc5cc(F)ccc5[nH]4)cc3)c2)cn1 | 19% |
| O=C(NC1CCN(Cc2ccccc2)CC1)c1cccc(-c2cc3cc(Cl)c(Cl)cc3[nH]2)c1.O=C(O)C(F)(F)F | 15% |
| CN(C)CCOc1cc(NC(=O)Nc2ccc(-c3ccncc3)c(C(F)(F)F)c2)ccc1Cl | 36% |
| CCNc1cc(C(=O)N[C@@H](Cc2ccc(F)c(F)c2)[C@H](O)CNC2CCCCC2)cc(N2CCCCS2(=O)=O)c1.Cl | 1% |
| CC(C)NCC(O)COc1ccc(Cc2ccc(OCC(O)CNC(C)C)cc2)cc1.Cl (stereo not given) | 0% |
| O=C(Nc1cc(C(F)(F)F)cc(C(F)(F)F)c1)Nc1cc(C(F)(F)F)cc(C(F)(F)F)c1 | 5% |
| Cl.N=C(N)NN=Cc1cc2ccccc2c2ccccc12 | 25% |
| O=C(Nc1ccc(OC2CCN(Cc3ccsc3)CC2)c(Cl)c1)c1cccs1.O=C(O)C(F)(F)F | 16% |
| c1ccc(C2CCC(N3CCC(N4CCN(c5ccccc5)CC4)CC3)CC2)cc1 (stereo not given) | 6% |
| CCN1C(c2ccc(Cl)cc2)C(CNCc2ccccc2O)CC1(C)CO (stereo not given) | 47% |
